In PubChem BioAssay:
Results with a measured potency or affinity are listed apart. Results filed as inconclusive are left out. The source made the active and inactive calls. Unless noted, how the calls were made is not given here.

What was measured:
[1] = cytotoxicity in PAX8-dependent RMG-1 cells, dose response, cell-based, cherry-pick (AID 687029;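 active means signal drop whose fitted half-maximal concentration is at most twice the top valid dose, in every test run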;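 further: cells exposed to compound for 96 hours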)
[2] = cytotoxicity in IOSE-T80 ovarian epithelial cells, dose response, selectivity assay for PAX8 inhibitor project, cell-based, cherry-pick (AID 687032;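 active means fitted half-maximal concentration for viability loss no higher than twice the top valid dose, in every repeat run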;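 further: cells exposed to compound for 96 h before reading; 0% = neutral control wells and -100% = 2 µM mitoxantrone kill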)
[3] = non-specific cell cytotoxicity, dose response, cytotoxicity control for PAX8 inhibitor project, plate reader, dry powder samples (AID 743021)
[4] = IGROV1 ovarian cancer cell cytotoxicity, dose response, PAX8 inhibitor project, plate reader, dry powder samples (AID 743043);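 further: more negative means fewer viable cells or more cytotoxicity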
[5] = NIH:OVCAR-3 ovarian cancer cell cytotoxicity, dose response, PAX8 inhibitor project, plate reader, dry powder samples (AID 743044); settings: max activity: at 35 µM, stronger effect = lower value unless noted
[6] = A2780 ovarian cancer cell cytotoxicity, dose response, cytotoxicity control, plate reader, dry powder samples (AID 743046);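 further: 0% = neutral control wells and -100% = cytotoxic reference compound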
[7] = IOSE-T80 ovarian epithelial cell cytotoxicity, dose response, cytotoxicity control for PAX8 inhibitor project, plate reader, dry powder samples (AID 743045);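 further: 0% = neutral control median and -100% = positive control median; more negative values mean more cell killing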
[8] = A549 cell cytotoxicity, dose response, cytotoxicity control, plate reader, cherry-pick, antagonist series (AID 743412);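 further: 0% = neutral control wells and -100% = positive control wells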
[9] = HepG2 cell cytotoxicity, dose response, cytotoxicity control, plate reader, cherry-pick, antagonist series (AID 743416);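 further: 0% = neutral control wells and -100% = positive control wells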
[10] = cytotoxicity in OVCAR8 ovarian cancer cells, dose response, PAX8 project, cell-based, plate reader, dry powder samples (AID 743197)

Measured: max activity

COc1ccc(CCN2C(=O)CSC2=S)cc1OC
inactive: [1] | [2] | [3] | [4] | [5] | [6]

Cc1ccccc1OCC(=O)Nc1cccc(C(=O)O)c1
not listed: [10]
inactive: all other assays above

O=C(C[C@H]1C[C@@H]2c3cc(NS(=O)(=O)c4ccc(F)cc4)ccc3O[C@@H]2[C@@H](CO)O1)NCc1ccc(Oc2ccccc2)cc1
inactive: [1] | [2] | [3] | [4] | [5] 26.4% | [7] | [6] | [10]

O=C(Nc1ccc(C(F)(F)F)cc1)Nc1ccc2c(c1)[C@H]1C[C@@H](CC(=O)N3CCc4ccccc4C3)O[C@H](CO)[C@H]1O2
inactive: [1] | [2] | [3] | [4] | [7] | [6]

C[C@H]1CCCCO[C@@H](CN(C)Cc2ccc(C(F)(F)F)cc2)[C@@H](C)CN([C@@H](C)CO)C(=O)c2cc(NC(=O)Nc3ccc(F)cc3)ccc2O1
inactive: [1] | [2] | [3] | [4] | [7] | [6]

C[C@H](CO)N1C[C@H](C)[C@@H](CN(C)C(=O)Nc2cccc3ccccc23)OCCCC[C@H](C)Oc2ccc(NC(=O)c3ccncc3)cc2C1=O
inactive: [1] | [2] | [3] | [4] | [5] -25.1% | [7] | [6] | [10]

O=C1/C(=C/c2cccc(Br)c2)SC(=S)N1CCC(=O)N(CCO)c1ccccc1
not listed: [8] | [9] | [10]
inactive: all other assays above

C[C@@H]1CN([C@@H](C)CO)C(=O)c2cc(NC(=O)Nc3ccc(F)cc3)ccc2O[C@@H](C)CCCCO[C@@H]1CN(C)Cc1ccc(C(F)(F)F)cc1
inactive: [1] | [2] | [3] | [4] | [7]

C[C@@H]1CCCCO[C@H](CN(C)Cc2ccc3c(c2)OCO3)[C@@H](C)CN([C@@H](C)CO)C(=O)c2cc(NC(=O)Nc3ccc(C(F)(F)F)cc3)ccc2O1
inactive: [1] | [2] | [3] | [4] | [5] -12% | [7] | [6]

C[C@@H]1CCCCO[C@H](CN(C)CC2CCCCC2)[C@H](C)CN([C@@H](C)CO)C(=O)c2cc(NS(=O)(=O)c3ccc(Cl)cc3)ccc2O1
inactive: [1] | [2] | [3] | [4] | [5] 13.1% [at 0.5 µM, stronger effect = lower value] | [7] | [6] | [10]

C[C@H]1CN([C@@H](C)CO)C(=O)c2c(c3ccccc3n2C)-c2ccccc2CO[C@@H]1CN(C)S(=O)(=O)c1cccc(F)c1
inactive: [1] | [2] | [3] | [4] | [5] -21.9% | [7] | [6]

C[C@H]1CN([C@@H](C)CO)C(=O)Cc2cc(NC(=O)Nc3ccc4c(c3)OCO4)ccc2O[C@@H]1CN(C)Cc1ccc(-c2ccccc2)cc1
inactive: [1] | [2] | [3] | [4] | [5] -22.8% [at 16 µM, stronger effect = lower value] | [7] | [6] | [10]

CCCN(C)C[C@H]1OCCCC[C@@H](C)Oc2ccc(NC(=O)Nc3ccc(C(F)(F)F)cc3)cc2C(=O)N([C@H](C)CO)C[C@H]1C
inactive: [1] | [2] | [3] | [4] | [5] 9.68% [at 1 µM, stronger effect = lower value] | [7] | [6] | [10]

C[C@@H]1CCCCO[C@H](CN(C)C(=O)Nc2ccc(C(F)(F)F)cc2)[C@@H](C)CN([C@@H](C)CO)C(=O)c2cc(NS(=O)(=O)c3ccc(F)cc3)ccc2O1
inactive: [1] | [2] | [3] | [4] | [5] 19.5% [at 4.2 µM, stronger effect = lower value] | [7] | [6]

C[C@@H]1CCCCO[C@H](CN(C)Cc2ccc(Cl)c(Cl)c2)[C@@H](C)CN([C@@H](C)CO)C(=O)c2cc(NC(=O)Nc3ccc(C(F)(F)F)cc3)ccc2O1
inactive: [1] | [2] | [3] | [4] | [7] | [6]

C[C@@H]1CCCCO[C@H](CN(C)C(=O)Nc2ccc(C(F)(F)F)cc2)[C@@H](C)CN([C@@H](C)CO)C(=O)c2cc(NS(=O)(=O)c3ccccc3)ccc2O1
inactive: [1] | [2] | [3] | [4] | [5] 27.6% [at 0.26 µM, stronger effect = lower value] | [7] | [6] | [10]

C[C@@H]1CCCCO[C@@H](CN(C)C(=O)Nc2ccc(F)cc2)[C@H](C)CN([C@@H](C)CO)C(=O)c2cc(NC(=O)Nc3ccc(C(F)(F)F)cc3)ccc2O1
inactive: [1] | [2] | [3] | [4] | [5] -4.11% | [7] | [6] | [10]

C[C@@H]1CCCCO[C@H](CN(C)S(=O)(=O)c2ccc(Cl)cc2)[C@H](C)CN([C@@H](C)CO)C(=O)c2cc(NS(=O)(=O)c3ccc(F)cc3)ccc2O1
inactive: [1] | [2] | [3] | [4] | [5] -23.5% [at 8 µM, stronger effect = lower value] | [7] | [6] | [10]

O=C(C[C@@H]1CC[C@@H]2[C@H](COC[C@@H](O)CN2C(=O)Nc2ccc(C(F)(F)F)cc2)O1)NC1Cc2ccccc2C1
inactive: [1] | [2] | [3] | [5] -24.5% | [7] | [6] | [10]

C[C@H]1CCCCO[C@@H](CN(C)S(=O)(=O)c2ccccc2)[C@@H](C)CN([C@@H](C)CO)C(=O)c2cc(NC(=O)Nc3ccc(C(F)(F)F)cc3)ccc2O1
inactive: [1] | [2] | [3] | [7] | [6]

C[C@@H]1CCCCO[C@H](CN(C)C(=O)Nc2ccc(C(F)(F)F)cc2)[C@@H](C)CN([C@@H](C)CO)C(=O)c2cc(NS(=O)(=O)c3ccc(Cl)cc3)ccc2O1
inactive: [1] | [2] | [3] | [7]

C[C@@H]1CCCCO[C@@H](CN(C)S(=O)(=O)c2ccc(Cl)cc2)[C@H](C)CN([C@H](C)CO)C(=O)c2cc(NS(=O)(=O)c3ccc(Cl)cc3)ccc2O1
inactive: [1] | [2] | [3] | [7]

C[C@@H]1CN([C@@H](C)CO)C(=O)Cc2cc(N(C)C)ccc2O[C@H]1CN(C)Cc1ccc(C(=O)Nc2ccccc2N)cc1
inactive: [1] | [2] | [3] | [7] | [6]

Cc1ccc(-c2ccc([C@H]3[C@H](CO)N4CCCCN(S(=O)(=O)c5cccc(C)c5)C[C@@H]34)cc2)cc1
inactive: [1] | [2] | [3] | [7] | [6]

C[C@H]1CCCCO[C@H](CN(C)Cc2ccc(Cl)c(Cl)c2)[C@@H](C)CN([C@@H](C)CO)C(=O)c2cc(NC(=O)Nc3ccc(C(F)(F)F)cc3)ccc2O1
inactive: [1] | [2] | [3] | [7] | [6]

C[C@@H]1CN([C@H](C)CO)C(=O)c2cc(NS(=O)(=O)c3ccc(Cl)cc3)ccc2O[C@@H](C)CCCCO[C@H]1CN(C)S(=O)(=O)c1ccc(Cl)cc1
inactive: [1] | [2] | [3] | [7]

COc1ccc2c3c(n(C)c2c1)[C@H](CO)N(Cc1ccccc1)CC31CCN(S(=O)(=O)c2ccc(C)cc2)CC1
inactive: [1] | [2] | [3] | [7]

C[C@@H]1CCCCO[C@H](CN(C)Cc2ccc(Cl)c(Cl)c2)[C@H](C)CN([C@@H](C)CO)C(=O)c2cc(NS(=O)(=O)c3ccc(Cl)cc3)ccc2O1
inactive: [1] | [2] | [3] | [7] | [6]

Cc1noc(C)c1S(=O)(=O)Nc1ccc2c(c1)CC(=O)N([C@@H](C)CO)C[C@@H](C)[C@H](CN(C)Cc1ccc(Cl)c(Cl)c1)O2
inactive: [1] | [2] | [3] | [7] | [6]

COc1ccc(S(=O)(=O)Nc2ccc3c(c2)C(=O)N([C@H](C)CO)C[C@@H](C)[C@@H](CN(C)Cc2ccc(C(F)(F)F)cc2)OCCCC[C@H](C)O3)cc1
not listed: [5] | [8] | [9]
inactive: all other assays above

C[C@@H]1CCCCO[C@H](CN(C)Cc2ccc(C(F)(F)F)cc2)[C@H](C)CN([C@H](C)CO)C(=O)c2cc(NS(=O)(=O)c3ccc(Cl)cc3)ccc2O1
inactive: [1] | [2] | [3] | [7]

C[C@@H]1CN([C@H](C)CO)C(=O)c2cc(NS(=O)(=O)c3ccc(Cl)cc3)ccc2O[C@@H](C)CCCCO[C@@H]1CN(C)CC1CCCCC1
inactive: [1] | [2] | [3] | [7] | [6]

C[C@H](CO)N1C[C@H](C)[C@@H](CN(C)Cc2ccc(C(F)(F)F)cc2)OCCCC[C@H](C)Oc2ccc(NS(=O)(=O)c3ccc(Cl)cc3)cc2C1=O
inactive: [1] | [2] | [3] | [7]

C[C@H]1CCCCO[C@H](CN(C)C(=O)Nc2ccc(C(F)(F)F)cc2)[C@@H](C)CN([C@@H](C)CO)C(=O)c2cc(NC(=O)Nc3ccccc3)ccc2O1
inactive: [1] | [2] | [3] | [7]

C[C@@H]1CN([C@H](C)CO)C(=O)c2cc(NS(=O)(=O)c3ccc(F)cc3)ccc2O[C@@H](C)CCCCO[C@H]1CN(C)Cc1ccc(C(F)(F)F)cc1
inactive: [1] | [2] | [3] | [7] | [6]

O=C(Nc1ccccc1)N1C[C@@H]2N[C@H](C1)[C@@H]2c1ccc(/C=C/c2ccccc2)cc1
inactive: [1] | [2] | [3] | [4] | [7] | [10]

C[C@@H]1CN([C@H](C)CO)S(=O)(=O)c2ccc(C#Cc3ccncc3)cc2O[C@H]1CN(C)C(=O)C1CCCCC1
not listed: [5] | [8] | [9]
inactive: all other assays above
